Inconclusive results are not listed. Activity calls are given as the source filed them. How the source made its calls, unless noted: active means hit-call score of the fitted dose curve at least 0.9, where 1 is the maximum; inconclusive means response in the unintended direction; inactive means score below 0.9.
How the values were obtained:
[1] = biological target: Cellular tumor antigen p53 (Homo sapiens) (UniProt P04637); assay: TOX21_p53_BLA_p2_ratio: Tox21 HCT-116 p53 Agonism Beta-lactamase Assay, Ratio, Phase 2 (AID 2283592)
Chain of Cellular tumor antigen p53 (Homo sapiens) (P04637 whole entry, looked up): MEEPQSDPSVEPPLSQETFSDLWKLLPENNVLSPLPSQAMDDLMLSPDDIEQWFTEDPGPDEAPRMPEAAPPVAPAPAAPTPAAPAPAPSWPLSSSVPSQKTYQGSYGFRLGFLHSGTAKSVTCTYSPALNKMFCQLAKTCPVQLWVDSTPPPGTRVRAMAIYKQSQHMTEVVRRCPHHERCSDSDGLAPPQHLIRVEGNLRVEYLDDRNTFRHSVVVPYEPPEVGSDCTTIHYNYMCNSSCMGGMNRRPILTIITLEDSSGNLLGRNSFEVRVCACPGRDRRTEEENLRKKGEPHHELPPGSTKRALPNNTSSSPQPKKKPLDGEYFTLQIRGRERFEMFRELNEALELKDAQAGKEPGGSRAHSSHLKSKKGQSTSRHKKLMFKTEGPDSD
Method in brief: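 DMSO-normalized, positive-direction endpoint derived from the 460 nm/530 nm FRET ratio in HCT116 p53 beta-lactamase reporter cells exposed 16 h at 37C and loaded with CCF4-AM for 2 h.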

[2] = biological target: Cellular tumor antigen p53 (Homo sapiens) (UniProt P04637); assay: TOX21_p53_BLA_p3_ratio: Tox21 HCT-116 p53 Agonism Beta-lactamase Assay, Ratio, Phase 3 (AID 2283596)
Method in brief: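 Cells were seeded at 4000/well, rested 5 h at 37C, then dosed with DMSO compound solutions (217-fold dilution) for 16 h. CCF4-AM substrate was loaded for 2 h at room temperature, and the 460/530 nm emission ratio was fitted for gain of signal versus DMSO.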

[3] = biological target: Cellular tumor antigen p53 (Homo sapiens) (UniProt P04637); assay: TOX21_p53_BLA_p5_ratio: Tox21 HCT-116 p53 Agonism Beta-lactamase Assay, Ratio, Phase 5 (AID 2283599)
Method in brief: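 HCT-116 cells carrying a p53-inducible beta-lactamase reporter were seeded at 4000 cells/well and dosed after 5 h with compound in DMSO (217-fold dilution). After 16 h at 37C, CCF4-AM substrate was added for 2 h, and the 460/530 nm emission ratio was scored as gain-of-signal versus DMSO.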

[4] = TOX21_p53_BLA_p5_viability: Viability Assessment in the Tox21 HCT-116 p53 Agonism Beta-lactamase Assay, Phase 5 (AID 2283600)
Method in brief: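 Here cell health was gauged by ATP levels in wells holding 4000 cells, each treated 16 h with DMSO-delivered compounds at 217-fold dilution; reduced luminescence marked toxicity.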

[5] = biological target: Cellular tumor antigen p53 (Homo sapiens) (UniProt P04637); assay: TOX21_p53_BLA_p4_ratio: Tox21 HCT-116 p53 Agonism Beta-lactamase Assay, Ratio, Phase 4 (AID 2283601)
Method in brief: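 HCT116 cells carrying an inducible beta-lactamase reporter were plated at 4000 cells/well, rested 5 h, then exposed to compounds in DMSO (217-fold dilution) for 16 h at 37C. CCF4-AM substrate was loaded 2 h at room temperature; 460/530 nm emission ratio scored gain-of-signal versus DMSO.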

[6] = TOX21_p53_BLA_p4_viability: Viability Assessment in the Tox21 HCT-116 p53 Agonism Beta-lactamase Assay, Phase 4 (AID 2283597);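 further: hits lower the luminescence signal meaning cytotoxicity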
Method in brief: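 In this multiplexed secondary endpoint, HCT116 cells (4000 per well, compound at 5 h, 16 h treatment) received CellTiter-Glo after the beta-lactamase read. Luminescence after 30 min RT reflects ATP, and falling signal marks cytotoxicity.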

[7] = biological target: Thyroid hormone receptor alpha (Rattus norvegicus) + Thyroid hormone receptor beta (Rattus norvegicus) (UniProt P18113+P63059); assay: TOX21_TR_LUC_GH3_Antagonist_Followup: Tox21 GH3 Thyroid Hormone Receptor Antagonism Luciferase Follow-Up Assay (AID 2283942)
Method in brief: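 In a GH3 luciferase reporter line, test chemicals spanning 92 uM to 5nM final are co-incubated 24 h with 1.0 nM T3. Activity is expressed as relative luminescence units and analysed relative to DMSO.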

THRB (gene 7068) = THRB (gene 7068) (UniProt P10828); assay: TOX21_TRB_BLA_Antagonist_Followup_ratio: Tox21 Thyroid Hormone Receptor beta Antagonism Beta-lactamase (BLA) Follow-Up Assay, Ratio (AID 2283958)
Chain of THRB (gene 7068) (P10828 whole entry, looked up, the tested form may be a part): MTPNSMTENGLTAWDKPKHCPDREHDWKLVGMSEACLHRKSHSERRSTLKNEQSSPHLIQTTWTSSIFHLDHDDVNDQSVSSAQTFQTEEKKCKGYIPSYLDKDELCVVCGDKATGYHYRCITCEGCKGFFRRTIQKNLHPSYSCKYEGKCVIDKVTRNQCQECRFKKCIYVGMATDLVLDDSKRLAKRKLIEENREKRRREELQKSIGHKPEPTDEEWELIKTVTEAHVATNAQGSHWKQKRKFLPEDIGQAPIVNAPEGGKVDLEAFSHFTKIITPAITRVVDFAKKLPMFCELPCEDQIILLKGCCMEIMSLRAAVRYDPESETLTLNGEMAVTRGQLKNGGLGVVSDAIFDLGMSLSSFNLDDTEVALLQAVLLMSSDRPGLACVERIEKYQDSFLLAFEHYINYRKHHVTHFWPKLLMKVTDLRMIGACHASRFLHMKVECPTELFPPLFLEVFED
Method in brief: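 Using charcoal-stripped 2% FBS medium, human TRβ-LBD/GAL4 reporter HEK293T cells received test compounds for 18 h. The endpoint is the cleaved-to-uncleaved substrate ratio (460/530 nm).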

[8] = TOX21_TRB_BLA_Antagonist_Followup_viability: Viability Assessment in the Tox21 Thyroid Hormone Receptor beta Antagonism Beta-lactamase (BLA) Follow-Up Assay (AID 2283961)
Method in brief: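 In the same wells as the reporter read, cell health was gauged by CellTiter-Glo ATP luminescence, with signal loss indicating reduced viability. Cells had been exposed to test compounds for 18 h.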

[9] = biological target: Retinoic acid receptor RXR-alpha (Homo sapiens) (UniProt P19793); assay: TOX21_TR_RXR_BLA_Antagonist_Followup_ratio: Tox21 Thyroid Hormone Receptor beta Retinoid X Receptor alpha (RXRa) Antagonism Beta-lactamase (BLA) Follow-Up Assay, Ratio (AID 2283972)
Chain of Retinoic acid receptor RXR-alpha (Homo sapiens) (P19793 whole entry, looked up): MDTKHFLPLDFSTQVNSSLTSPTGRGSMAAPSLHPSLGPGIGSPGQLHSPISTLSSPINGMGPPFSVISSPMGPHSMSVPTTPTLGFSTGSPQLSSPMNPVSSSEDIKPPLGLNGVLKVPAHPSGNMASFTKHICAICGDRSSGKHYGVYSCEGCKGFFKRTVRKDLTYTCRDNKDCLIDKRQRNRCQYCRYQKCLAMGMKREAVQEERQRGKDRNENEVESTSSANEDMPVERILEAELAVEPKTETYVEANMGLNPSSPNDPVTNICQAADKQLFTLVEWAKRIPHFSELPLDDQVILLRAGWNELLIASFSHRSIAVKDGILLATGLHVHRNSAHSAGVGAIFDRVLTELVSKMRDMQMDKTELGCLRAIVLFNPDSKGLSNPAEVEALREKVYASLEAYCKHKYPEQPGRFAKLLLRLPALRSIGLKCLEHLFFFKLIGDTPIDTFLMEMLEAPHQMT
Method in brief: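 Compounds were tested in triplicate at 11 concentrations on RXRa-bla HEK293T cells for 16 h. Substrate cleavage ratio, normalized to DMSO, gave the endpoint.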

[10] = TOX21_TR_RXR_BLA_Antagonist_Followup_viability: Viability Assessment in the Tox21 Thyroid Hormone Receptor beta Retinoid X Receptor alpha (RXRa) Antagonism Beta-lactamase (BLA) Follow-Up Assay (AID 2283979)
Method in brief: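 RXRa-UAS-bla HEK293T cells seeded 2,500/well in phenol red-free DMEM with 2% charcoal-stripped FBS, attached 5 h, then exposed to compounds at 11 concentrations in triplicate for 16 h at 37C/5% CO2. Viability read by CellTiter-Glo ATP luminescence; bidirectional fit versus DMSO.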

[11] = UKN5_HCS_SBAD2_neurite_outgrowth: University of Konstanz (UKN) Leist Lab Neurite Outgrowth Assay in human iPSC-derived immature Dorsal Root Ganglia Neurons (UKN5) (AID 2284070; active means hit-call score of the fitted dose curve at least 0.9, where 1 is the maximum; inactive means score below 0.9); conditions: actives raise or lower the signal
Method in brief: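 Neurite outgrowth is quantified as calcein-AM-labelled neurite area in human iPSC-derived peripheral neurons treated for 24 h, starting 1 h after plating in medium with CHIR99021 (1.5 uM), SU5402 (5 uM) and DAPT (5 uM).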

[12] = UKN2_HCS_IMR90_neural_migration: University of Konstanz (UKN) Leist Lab Neural Crest Cell Migration Assay in human induced IMR90 Pluripotent Stem Cells (UKN2) (AID 2284204; active means hit-call score of the fitted dose curve at least 0.9, where 1 is the maximum; inactive means score below 0.9); conditions: actives raise or lower the signal
Method in brief: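 Using a 96-well stopper format with PLO/laminin/fibronectin coating, neural crest cells from iPSC migrate in cytokine-supplemented N2-S medium; after 24 h, chemicals are applied for a further 24 h, then cells are imaged after dye staining.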

[13] = UKN4_HCS_LUHMES_cell_viability: Viability Assessment in the University of Konstanz (UKN) Leist Lab Neurite Outgrowth Assay in human LUHMES cells (UKN4) (AID 2284232; active means hit-call score of the fitted dose curve at least 0.9, where 1 is the maximum; inactive means score below 0.9)
Method in brief: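 Measured in replated, 2-day-differentiated LUHMES cells treated 24 h; stained 30 min with H-33342 and calcein-AM before high-content imaging.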

[14] = UKN2_HCS_IMR90_cell_viability: Viability Assessment in the University of Konstanz (UKN) Leist Lab Neural Crest Cell Migration Assay in human induced IMR90 Pluripotent Stem Cells (UKN2) (AID 2284233; active means hit-call score of the fitted dose curve at least 0.9, where 1 is the maximum; inactive means score below 0.9;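 further: viability of neural crest cells differentiated from IMR90 iPSC measured by calcein-AM fluorescence imaging; cells exposed to compound for 24 h after a 24 h migration phase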)
Method in brief: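 cMINC format, iPSC-derived neural crest (IMR90); 24 h migration (EGF/FGF, N2-S), then 24 h toxicant. Calcein-AM/H-33342 stain 30 min; fluorescence intensity by HCS; DMSO-normalised, bidirectional fitting.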

[15] = CCTE_Harrill_HTTr_Viability_MCF7: CCTE's 6-hour Cell Viability Assessment for the High-Throughput Transcriptomics (HTTr) Platform, in MCF-7 cells cultured in DMEM + 10% fetal bovine serum, Harrill Lab (AID 2284010; active means hit-call score of the fitted dose curve at least 0.9, where 1 is the maximum; inactive means score below 0.9)
Method in brief: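 Eight-point concentration series, six-hour exposure. Propidium iodide exclusion imaged to assess membrane integrity as a cytotoxicity readout; bidirectional fitting was done with DMSO as negative control and activity baseline.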

[16] = CCTE_Harrill_HTTr_Apoptosis_MCF7: CCTE's 6-hour Apoptosis Assessment for the High-Throughput Transcriptomics (HTTr) Platform, in MCF-7 cells cultured in DMEM + 10% fetal bovine serum, Harrill Lab (AID 2284011; active means hit-call score of the fitted dose curve at least 0.9, where 1 is the maximum; inactive means score below 0.9)
Method in brief: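 Apoptosis in MCF-7 cells grown in DMEM with 10% fetal bovine serum was scored after a six hour exposure by high content imaging of caspase-3/7 activation (CellEvent Caspase 3/7 Green), with DMSO serving as negative control and baseline.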

[17] = CCTE_Harrill_HTTr_CellCount_MCF7: CCTE's Cell Proliferation Assessment for the High-Throughput Transcriptomics (HTTr) Platform, Harrill Lab (AID 2284012);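 further: count of Hoechst-stained nuclei per well by high-content imaging in MCF-7 cells; cells exposed to compound for six hours; intended direction is loss of nuclei count meaning fewer cells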
Method in brief: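 For this full-screen endpoint, MCF-7 cultures received eight compound dilutions for six hours. Well nuclei counts from Hoechst imaging were analyzed relative to DMSO.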

Measured: outcome

Cc1cccc(C#N)c1
inactive: [1] | [2] | [3] | [4] | [5]

CCCC[N+]1(C)CCCC1
inactive: [1] | [2] | [3] | [5]

CCC(N)Cc1c[nH]c2ccccc12 (centres undefined)
inactive: [1] | [2] | [3] | [5]

CCC(Cl)[N+](=O)[O-] (centres undefined)
inactive: [1] | [2] | [3] | [4] | [5]

C[N+]1(C)[C@@H]2CC[C@H]1CC(OC(=O)C(CO)c1ccccc1)C2 (some centres undefined)
inactive: [1] | [2] | [3] | [5]

COP(=S)(OC)Oc1ccc(S(N)(=O)=O)cc1
inactive: [1] | [6] | [3] | [4] | [5]

O=C1OC(c2ccc(O)c(S(=O)(=O)O)c2)(c2ccc(O)c(S(=O)(=O)O)c2)c2c(Br)c(Br)c(Br)c(Br)c21
inactive: [1] | [2] | [4] | [5]

O=C1OC2(c3cc(Br)c(O)cc3Oc3c2cc(Br)c(O)[c]3[Hg])c2ccccc21 (centres undefined)
inactive: [1] | [3] | [5] | [7] | THRB (gene 7068) | [8] | [9] | [10]

C[C@@H](Cc1ccccc1)N(C)C
inactive: [1] | [6] | [3] | [4] | [5]

COc1cc(CC(C)N)cc(OC)c1OC (centres undefined)
inactive: [1] | [3] | [5]

O=C1CN(O)C(c2ccccc2)=c2cc(Cl)ccc2=N1
inactive: [1] | [6] | [5]

NNC(=O)c1cccnc1
inactive: [1] | [6] | [3] | [5]

NC(=O)CN1CC(O)CC1=O (centres undefined)
inactive: [1] | [4] | [5]

CN(C)CCc1ccc(O)cc1
inactive: [1] | [3] | [5]

CCCN(CCC)CCc1c[nH]c2ccccc12
inactive: [1] | [2] | [4] | [5]

c1cc2c(c(N3CCNCC3)c1)OCCO2
inactive: [1] | [6] | [3]

CC[C@H]1C[C@@H]2C[C@H]3c4[nH]c5ccc(OC)cc5c4CCN(C2)[C@@H]13
inactive: [1] | [2] | [5]

CN[C@@H](C)Cc1ccccc1
inactive: [1] | [6] | [11] | [12] | [13] | [14]

CCC1C(C)=NN=C(c2ccc(OC)c(OC)c2)c2cc(OC)c(OC)cc21 (centres undefined)
inactive: [1] | [3]

CC(Cc1ccccc1)NC=O (centres undefined)
inactive: [1] | [6] | [3] | [4] | [5]

N#CCCC#N
inactive: [1] | [6] | [3] | [4]

CNNC
inactive: [1] | [3]

CCN
inactive: [1] | [3] | [5]

CON(C)C(=O)Nc1ccc(Cl)cc1
inactive: [1] | [3] | [5]

CCCCc1c(C)nc(NCC)nc1OS(=O)(=O)N(C)C
inactive: [1] | [3] | [15] | [16] | [17]

CNC(=O)OCC[N+](C)(C)C
inactive: [1] | [6] | [4] | [5]

CNC(=O)Oc1ccccc1C1OCCO1
inactive: [1] | [3] | [4] | [5]

CC(C)(Cl)[N+](=O)[O-]
inactive: [1] | [2] | [4] | [5]

CC(Cl)C(C)Cl (centres undefined)
inactive: [1] | [6] | [3]

NC(=O)C(Cl)Cl
inactive: [1] | [6] | [3] | [5]

CC(C)=CCOc1c2occc2cc2ccc(=O)oc12
inactive: [1] | [6] | [3] | [4] | [5]

CCCCCN(C)CCC(O)(P(=O)(O)O)P(=O)(O)O
inactive: [1] | [6] | [3] | [4] | [5]
